Screening data from PubChem.
HepG2 viability – counter-screen for TGF-b inhibitors: cytotoxicity in HepG2 cells. Potency, µM (highest dose often 46.1 µM), for inactives: top-dose activity change, negative = cytotoxicity, most hits filed as cytotoxic. HepG2 CAGA-GFP viability, ATP luminescence, 18 h. hit rate 0.76% among 410,000. AID 588856
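CellTiter-Glo luminescence gave cytotoxicity after 18 hours at 37 degrees C. The cells were HepG2 CAGA-GFP in 1% FBS DMEM, stimulated with 500 pg/mL TGF-beta after compound addition. %Activity was normalised to no-cell wells (complete cell-killing) and DMSO (no toxicity), and curves were fitted and classified.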
TDP1 cell CPT – DT40-hTDP1 cell growth loss with CPT; hit rate 12% among 420,000; Potency, µM (series often up to 46.2 µM), for inactives: at the highest dose activity change, negative = growth inhibition, hits mostly inhibitors; chicken DT40 Tdp1-/-;hTDP1 cells + 20 nM CPT, ATP luminescence, 48 h; also: % is scaled to controls: 0 for no effect and ±100 for the full control effect; nearly all actives have a fitted effect of over 55% in size
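Cell growth measured by CellTiter-Glo luminescence after a minimum 48 h, 37 C compound exposure with 20 nM CPT in Tdp1-knockout DT40 cells stably expressing hTDP1, seeded 400/well; qHTS titration format.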
TDP1 cell noCPT – qHTS for Inhibitors of human tyrosyl-DNA phosphodiesterase 1 (TDP1): qHTS in cells in absence of CPT. DT40 Tdp1-/- hTDP1 cells, no CPT, ATP luminescence, 48 h. AID 686978, 2013. Potency, µM (series often up to 46.2 µM), for inactives: at the highest dose activity change, negative = growth inhibition, usual class: inhibitors. hit rate 15% among 420,000; also: % is scaled to controls: 0 for no effect and ±100 for the full control effect; nearly all actives have a fitted effect of over 55% in size
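Luminescent ATP content (CellTiter-Glo) served as the growth readout. Knockout chicken DT40 cells expressing human TDP1 were exposed to compounds without camptothecin for a minimum 48 hr at 37 °C.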
TGFb SMAD3 inh – blocks TGF-b signaling | HepG2 CAGA-GFP TGF-b/SMAD3 reporter, GFP fluorescence, 18 h; TGF-beta stimulated, 500 pg/mL final | Potency, µM (series often up to 46.1 µM), without a hit: top-dose activity, negative = inhibition, actives largely listed as inhibitors | hit rate 1.2% among 410,000; also: % is scaled to controls: 0 for no effect and ±100 for the full control effect; nearly all actives have a fitted effect of over 65% in size
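HEPG2 CAGA-GFP, 1000 cells/well; 2 h settle, 37 C; cpd via pin tool; TGF-b 500 pg/mL final; 18 h, 37 C; GFP imaging ex488/em500-530; %Activity normalised to -TGF-b and +DMSO controls; CRC fit, curve class.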
S2 tox – viability counter-screen for ATXN expression inhibitors; S2 cells (HEK-293 line with an ATXN2-luciferase reporter) viability, CellTiter-Fluor protease fluorescence, 24 h; Potency, µM (highest dose often 56.7 µM), usual class: cytotoxic; hit rate 0.49% among 400,000; AID 651635; also: nearly all actives have a fitted effect of over 40% in size
ATXN2 expr inh – inhibitors of ATXN2 expression. HEK-293 ATXN2-luciferase reporter, luminescence, 24 h. Potency, µM (doses to about 57 µM), for the others: at the highest dose activity change, negative = inhibition, usual class: inhibitors. hit rate 0.72% among 360,000. AID 1745845; also: % is scaled to controls: 0 for no effect and ±100 for the full control effect; nearly all actives have a fitted effect of over 55% in size
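ATXN2-luciferase reporter cells (luciferase flanked by upstream and downstream ATXN2 gene portions) were treated 24 h at 37 °C with compounds at up to 57 uM. SteadyGlo luminescence gave expression; GF-AFC fluorescence gave viability.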
Active calls of the source: *; i = inactive; ? = inconclusive; · = not tested or not shown; [ ] = dose if it differs, or a comment. This is a sample that favours compounds with a hit; in the whole collection about 17% have one here. Calls follow the shape of the dose curve; as a rule, active = well fitted curve in the direction sought with a large enough effect; inconclusive = small, poorly fitted or top-dose-only effect, or another doubt; inactive = no such curve, though single readings can be large; an effect the other way counts as inactive or inconclusive. Potency is read from the fitted curve at half-maximal effect.

SMILES | HepG2 viability | TDP1 cell CPT | TDP1 cell noCPT | TGFb SMAD3 inh | S2 tox | ATXN2 expr inh
O=C(Cn1ncc(Cl)c(Cl)c1=O)c1ccc2c(c1)OCCO2 | -82% | 16µM* | 23µM* | -19% | · | ?
CCCc1cc(=O)oc2c(C)c(OCC(=O)NC3CCN(Cc4ccccc4)CC3)ccc12 | 8% | 18µM* | ? | -9% | i | -2%
O=C(Nc1ccncc1)c1cccc(S(=O)(=O)N2CCc3ccccc32)c1 | -20% | 5.8µM* | 6.5µM* | -21% | i | ?
Cc1ccc2c(c1)Cc1c(nc(-c3ccc(Cl)cc3)nc1SCC(=O)N1CCCCC1)O2 | -10% | -5% | ? | 1% | i | 12%
COc1ccc(/C=C2\N=C(C)N(c3ccc4ccccc4c3)C2=O)cc1OC | -7% | ? | 5.8µM* | 15% | i | ·
OC(c1ccc(F)cc1)c1ncc(-c2ccc(Oc3ccccc3)cc2)[nH]1 (stereo unspecified) | 16µM* | ? | 16µM* | ? | ? | -15%
Cc1cc(C)nc(SCC(=O)Nc2sc3c(c2C#N)CCC(C)C3)n1 (stereo unspecified) | -23% | 21µM* | 15µM* | 0% | i | -19%
CCOc1ccc(S(=O)(=O)N(CC(=O)NCC2CCCO2)c2ccc(F)cc2)cc1 (stereo unspecified) | -3% | -19% | ? | 14% | i | -5%
O=C(CC1C(=O)N(c2ccc(F)cc2)C(=O)N1Cc1ccc2c(c1)OCO2)Nc1ccc(Cl)cc1 (stereo unspecified) | -30% | ? | 21µM* | -17% | ? | -22%
COc1cc(NC(=O)c2noc3c2CC(C(C)(C)C)CC3)cc(OC)c1OC (stereo unspecified) | 8% | 21µM* | 16µM* | 21% | i | 6%
O=C(NCc1cccc(F)c1)C1CCN(c2nn3cc(-c4ccc(F)cc4)nc3s2)CC1 | -1% | -26% | ? | 0% | · | ·
CO/N=C/c1ccc(Oc2ccc(C)cc2)c([N+](=O)[O-])c1 | 0% | ? | 21µM* | ? | i | 12%
Cc1cccn2c(Nc3ccccc3)c(-c3ccccn3)nc12 | -25% | 18µM* | 21µM* | ? | i | ?
CCCc1cc(Nc2ccccc2OCC)n2ncnc2n1 | -8% | -26% | ? | -4% | i | 20%
COc1cccc(CNC(=O)CN2C(=O)CCn3nc(-c4cn(C)c5ccccc45)cc32)c1OC | -1% | -1% | 4% | -3% | i | 0%
CC(C)(C)n1ncc2c(=O)n(CC(=O)NCc3ccco3)cnc21 | -25% | ? | ? | -57% | i | 35%
COc1ccc(C(=O)NC(C)c2ccc(-n3ccnc3)cc2)cc1S(=O)(=O)N1CCOCC1 (stereo unspecified) | 8% | -7% | -26% | 0% | i | -7%
CCN(CC)c1ccc(C=C(c2nnnn2-c2ccccc2)c2nnnn2-c2ccccc2)cc1 | -6% | ? | 10µM* | 14% | · | 3%
COc1cccc(COC(=O)CCNC(=O)c2ccc(Br)cc2)c1OC | -13% | -3% | 8% | -4% | i | 6%
CS(=O)(=O)N1CCC2(CC1)CN(c1cccc(-c3ccccc3)c1)C2 | · | ? | 18µM* | · | · | ·
O=C1NC[C@@H](CCCCN2C[C@H](Cc3ccc(O)cc3)N(Cc3ccccc3)C(=O)C2=O)N(CCC2CCCCC2)C1=O | · | -7% | -25% | · | ? | 4%
CS(=O)(=O)N1CCC2(CCN(c3cccc(-c4ccccc4)c3)CC2)CC1 | · | ? | 21µM* | · | · | ·
COc1ccccc1Cn1ccn(Cc2ccc(C)cc2)c(=O)c1=O | -16% | ? | ? | -17% | · | ·
Cc1cc(C)cc(OCC(=O)Nc2nc(-c3ccccn3)cs2)c1 | -36% | ? | ? | ? | i | -27%
